Source: PubChem BioAssay (NCATS)
Inconclusive results are not listed. A number with no mark means an inactive call. Activity calls are given as the source filed them. Calls follow the shape of the dose curve; as a rule, active = well fitted curve in the direction sought with a large enough effect; inconclusive = small, poorly fitted or top-dose-only effect, or another doubt; inactive = no such curve, though single readings can be large; an effect the other way counts as inactive or inconclusive.
Potency is read from the fitted curve at half-maximal effect.

Test: qHTS of pediatric cancer cell lines to identify multiple opportunities for drug repurposing: Confirmatory screen for SJ-GBM2 cells (AID 1347116); also: nearly all actives have a fitted effect of over 60% in size;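 as to activity change, negative = cytotoxic: plate controls were DMSO for no effect and bortezomib for full effect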
Conditions: SJ-GBM2 glioblastoma cells, viability; series mostly up to 45.9 µM; activity change, negative = cytotoxic: at the top concentration
Summary of the method: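 Viability measured as metabolically active cells via CellTiter-Glo luminescence following 48 hours of compound exposure, 11-point dilutions in confirmatory testing. 500-1,000 cells/well plated 5 hours before dosing; controls were DMSO and 2.3 µM bortezomib.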
In the case of `COc1cc2ncnc(Nc3cc(Br)c(O)c(Br)c3)c2cc1OC`, the “activity change, negative = cytotoxic” value is reported as 33%. With `CC(C)C[C@H](NC(=O)c1cc2ccccc2s1)C(=O)N1CCN(C(=O)[C@H](CO)NS(=O)(=O)c2ccc(Cl)cc2Cl)CC1` the “activity change, negative = cytotoxic” value was -22.5%. In the case of `COc1cc2c(cc1Cc1cccc(Cl)c1F)c(=O)c(C(=O)O)cn2[C@H](CO)C(C)C`, the “activity change, negative = cytotoxic” value is reported as -17.5%. For `CC(C)n1c(C=C[C@H](O)C[C@H](O)CC(=O)O)c(-c2ccc(F)cc2)c2ccccc21`, the Potency was 13.1 µM (active). With `FC(F)(F)c1ccc(C=Cc2nc(COc3ccc(CCCCn4ccnn4)cc3)co2)cc1` the “activity change, negative = cytotoxic” value was -18.8%. In the case of `O=C(c1ccc(F)c(F)c1Nc1ccc(I)cc1F)N1CC(O)([C@H]2CCCCN2)C1`, the “activity change, negative = cytotoxic” value is reported as -27%. With `Cc1ccc2c(c1)C(=O)[C@]1(O)CCN(c3ccccc3)C1=N2` the “activity change, negative = cytotoxic” value was -13.8%. With `Cc1nn(Cc2ccccc2Cl)c(C)c1CN(C)CC(O)COc1ccc(Cl)cc1` (centres undefined) the “activity change, negative = cytotoxic” value was -16.1%.

Test: qHTS of pediatric cancer cell lines to identify multiple opportunities for drug repurposing: Confirmatory screen for BT-37 cells (AID 1347117); also: nearly all actives have a fitted effect of over 55% in size;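 as to activity change, negative = cytotoxic: plate controls were DMSO for no effect and bortezomib for full effect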
Conditions: BT-37 pediatric cancer cells, viability; series mostly up to 45.9 µM; activity change, negative = cytotoxic: at the top concentration
Summary of the method: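 Viability after 48 h compound treatment at 37C, 500-1,000 cells/well, read as ATP luminescence with CellTiter-Glo. Primary screens used 11-point (MIPE, 0.78 nM-46 µM) or 8-point (NPC, 0.59 nM-46 µM) final concentrations; follow-up screens used 11-point dilutions.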
With `O=C1NC(=O)C(c2cnc3ccccn23)=C1c1cn2c3c(cccc13)CN(C(=O)N1CCOCC1)CC2` the Potency was 16.5 µM (active). In the case of `COC(=O)Nc1ccc(-c2nc(N3CCOCC3)c3cnn(C4CCN(C(=O)OC)CC4)c3n2)cc1`, the Potency is reported as 3.69 µM (active). For `CN1CCN(c2ncc(-c3cc(Cl)cc(Cl)c3Cl)c(N)n2)CC1`, the Potency was 26.1 µM (active). In the case of `CC(C)C[C@H](NC(=O)c1cc2ccccc2s1)C(=O)N1CCN(C(=O)[C@H](CO)NS(=O)(=O)c2ccc(Cl)cc2Cl)CC1`, the Potency is reported as 13.1 µM (active). With `CON(C)C(=O)N1N=C(c2cc(F)ccc2F)S[C@]1(CCCN)c1ccccc1` the Potency was 0.0074 µM (active). For `CNC(=O)[C@H](CC1=CN=C2C=CCC=C12)NC(=O)[C@@H](CC(=O)NO)CC(C)C`, the Potency was 0.827 µM (active). With `CC(C)n1c(C=C[C@H](O)C[C@H](O)CC(=O)O)c(-c2ccc(F)cc2)c2ccccc21` the Potency was 14.7 µM (active). In the case of `C[C@H](c1ccc(F)cc1CCCC(=O)O)N(c1cc(F)ccc1F)S(=O)(=O)c1ccc(Cl)cc1`, the “activity change, negative = cytotoxic” value is reported as -21.8%. In the case of `CCC(c1ccc(O)cc1)C(CC)c1ccc(O)cc1` (centres undefined), the Potency is reported as 10.4 µM (active). For `Cc1ccc2c(c1)C(=O)[C@]1(O)CCN(c3ccccc3)C1=N2`, the “activity change, negative = cytotoxic” value was -2.25%. In the case of `Nc1ccn([C@@H]2O[C@H](CO)[C@@H](O)[C@H]2O)c(=O)n1`, the Potency is reported as 0.329 µM (active).
